PubChem BioAssay (NCATS)
Records with an inconclusive call do not appear. Where a call stands in place of a potency, no number is given. Values without a mark were called inactive. Activity calls are given as the source filed them. The call rests on the fitted dose curve; in most records, active means well fitted inhibition curve with a large enough effect; inconclusive means small, poorly fitted or top-dose-only effect; inactive means no such curve, though single readings can be large or run the other way.

Assays:
[1] = system: Zika virus NS2B-NS3 protease (unlinked complex); experiment: Primary screen GU Rhodamine qHTS for Zika virus inhibitors: Unlinked NS2B-NS3 protease assay (AID 1347159); further: nearly all actives have a fitted effect of over 60% in size
Summary of the method: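 Buffer 10 mM Tris-HCl pH 8.0, 0.01% Tween 20. Unlinked protease 25 nM; compound preincubation 15 min, RT, protected from light. Substrate Rhod110, 1.5 microM; ~15% conversion in 15 min.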

[2] = system: Zika virus NS2B-NS3 protease (linked construct); experiment: Primary screen NINDS Rhodamine qHTS for Zika virus inhibitors (AID 1347160); further: nearly all actives have a fitted effect of over 55% in size
Summary of the method: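 Aprotinin served as in-plate control. Conditions: 25 nM linked NS2B-NS3, pH 8.0 Tris buffer, titrated compounds, 15 min preincubation and 15 min reaction with 1.5 microM Rhod110 substrate at room temperature.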
Potency means the concentration at half of the fitted maximal effect.

| SMILES | Potency [1] | Potency [2] | activity change, negative = inhibition [1] |
| --- | --- | --- | --- |
| CC(C)NC(=O)c1ccc(C#Cc2ccncc2)cn1 | inactive | inactive |  |
| CC1=C[C@H](O)[C@H]2C(C)(C)CCC[C@]2(C)[C@@]1(O)CO | inactive | inactive |  |
| CC1(C)CC(NC(=O)C(=O)Nc2ccc(Cl)cc2)CC(C)(C)N1 | inactive | inactive |  |
| C=C[C@@](C)(CCC=C(C)C)O[C@@H]1O[C@H](CO[C@@H]2OC[C@H](O)[C@H](O)[C@H]2O)[C@@H](O)[C@H](O)[C@H]1O | inactive | inactive |  |
| CC1(CO)CCCC2(C)C1C(OC(=O)c1ccccc1)CC1C(=O)OCC12O (stereo not drawn) | inactive | inactive |  |
| Cc1cn(C[C@H](N)C(=O)O)c(=O)n(Cc2ccsc2C(=O)O)c1=O | inactive | inactive |  |
| COc1cc2c(cc1OC)N1C(=O)C[C@@]34C=CC[N@+]5([O-])CC[C@H]2[C@H](CC3)[C@@]145 | inactive | inactive |  |
| COc1cc(O)cc(C)c1C(=O)O[C@H]1[C@@H](O)[C@@H](n2ccc(=O)[nH]c2=O)O[C@@H]1CO | inactive | inactive |  |
| CC12CC(O)C(O)C=C1c1cc(O)cc(O)c1C(=O)O2 (stereo not drawn) | inactive | inactive |  |
| CC1(C)CC=C(C#Cc2ccccc2)c2cc(/C=C/c3ccc(C(=O)O)cc3)ccc21 | 6.31 µM (active) | 15.8 µM (active) |  |
| CC(O)C(O)/C=C/C=C/C(=O)O[C@@H]1C=C(C(=O)O)[C@](O)(CO)[C@@]2(C)CCCC(C)(C)[C@H]12 (stereo partly drawn) | inactive | inactive |  |
| C=C1CC23CC1CCC2C12OC(=O)C(C)(C(O)CC1O)C2C3C(=O)O (stereo not drawn) | inactive | inactive |  |
| COc1cncc(C#Cc2ccccn2)c1 | inactive | inactive |  |
| CC(C)(O)c1ccc2c(c1)C(=O)C[C@H]1[C@](C)(C(=O)O)CCC[C@]21C | inactive | inactive |  |
| NC(=O)C(O[C@@H]1O[C@H](CO[C@@H]2O[C@H](CO)[C@@H](O)[C@H](O)[C@H]2O)[C@@H](O)[C@H](O)[C@H]1O)c1ccccc1 (stereo partly drawn) | inactive | inactive |  |
| C[C@@H]1O[C@@H](O[C@H]2[C@H](OC(=O)[C@]34CCC(C)(C)C[C@H]3C3=CCC5[C@@]6(C)CC[C@H](O[C@@H]7O[C@H](CO[C@@H]8OC[C@H](O)[C@H](O)[C@H]8O[C@@H]8OC[C@@H](O)[C@H](O)[C@H]8O)[C@@H](O)[C@H](O)[C@H]7O)C(C)(C)C6CC[C@@]5(C)[C@]3(C)C[C@H]4O)O[C@H](CO)[C@@H](O)[C@@H]2O)[C@H](O[C@@H]2O[C@H](CO)[C@@H](O)[C@H](O)[C@H]2O)[C@H](O)[C@H]1O[C@@H]1OC[C@@H](O)[C@H](O[C@@H]2OC[C@@H](O)[C@H](O)[C@H]2O)[C@H]1O (stereo partly drawn) |  | inactive | 2.96% [at 19.1 µM] |
| CC(=O)OC1CC(C(C)(C)O)OC2CCC3(C)OC4=C(C(=O)C=C5C(C)C(OC(C)=O)C6(C)C(C)OC546)C(O)C3C12C (stereo not drawn) | inactive | inactive |  |

| SMILES | Potency [1] | Potency [2] | activity change, negative = inhibition [1] |
| --- | --- | --- | --- |
| COc1cccc(Cn2ncc3c4sc(S(C)=O)cc4n(C)c3c2=O)c1 (stereo not drawn) | inactive | inactive |  |
| COC(=O)C1=COC(O[C@@H]2O[C@H](CO)[C@@H](O)[C@H](O)[C@H]2O)/C(=C\COC(=O)/C=C/c2ccccc2)C1CC(=O)OCCc1ccc(O)cc1 (stereo partly drawn) | inactive | inactive |  |
| O=C(Nc1cc(-c2ccccc2)nn1-c1ccccc1)c1ccc([N+](=O)[O-])cc1 | inactive | inactive |  |
| CC1(C)CC[C@]2(C(=O)O[C@@H]3O[C@H](CO[C@@H]4O[C@H](CO)[C@@H](O)[C@H](O)[C@H]4O)[C@@H](O)[C@H](O[C@@H]4O[C@H](CO)[C@@H](O)[C@H](O)[C@H]4O)[C@H]3O)[C@H](O)C[C@]3(C)C(=CCC4[C@@]5(C)CC[C@H](O[C@@H]6OC[C@@H](O)[C@H](O)[C@H]6O)[C@@](C)(C(=O)O)C5CC[C@]43C)[C@@H]2C1 (stereo partly drawn) | inactive | inactive |  |
| COC1OC(=O)C2=C1C1(C)CCCC(C)(C)C1CC2O (stereo not drawn) | inactive | inactive |  |
| CC(C)C1NC(=O)C(CC2(O)c3ccccc3N3C(=O)C(Cc4ccccc4)NC32)NC1=O (stereo not drawn) | inactive | inactive |  |
| CC1OC(OC2CCC3(C)C(CCC4(C)C3C=CC35OCC6(CCC(C)(C)CC63)CCC45C)C2(C)CO)C(OC2OC(CO)C(O)C(O)C2O)C(O)C1OC1OC(CO)C(O)C(O)C1O (stereo not drawn) | inactive | inactive |  |
| CC(=O)c1[nH]cc(CCC(=O)O)c1CC(=O)O | inactive | inactive |  |
| Cc1ccc(COC(=O)N2CC[C@@H](CNc3ncccn3)[C@@H](F)C2)cc1 | inactive | inactive |  |
| C[C@H](/C=C/[C@@]1(O)[C@H](C)CC(=O)CC1(C)C)O[C@@H]1O[C@H](CO[C@@H]2OC[C@@H](O)[C@H](O)[C@H]2O)[C@@H](O)[C@H](O)[C@H]1O | inactive | inactive |  |
| CC1=CC(=O)[C@]2(O[C@@H]3O[C@@H](C)[C@H](O)[C@@H](O)[C@H]3O)C=CO[C@@H](O[C@@H]3O[C@H](CO)[C@@H](O)[C@H](O)[C@H]3O)[C@H]12 | inactive | inactive |  |
| CC(NC(=O)c1ccccc1N)C(=O)O (stereo not drawn) | inactive | inactive |  |
| CC(=O)C1CCC(=O)N1Cc1ccccc1 (stereo not drawn) | inactive | inactive |  |
| COc1cc(/C=C/C(=O)O)ccc1O[C@@H]1O[C@H](CO)[C@@H](O)[C@H](O)[C@H]1O[C@@H]1OC[C@](O)(CO)[C@H]1O | inactive | inactive |  |
| C/C=C(\C)C(=O)OCC1OC(OC2OC(CO)C(O)C(O)C2O)C(O)C(O)C1O (stereo not drawn) | inactive | inactive |  |
| CC(=O)O[C@H]1[C@H](OC(=O)C(C)C)[C@]2(C)OC3(CC[C@]2(C)[C@H]2CCC[C@]4(CO4)[C@]12C)COC(=O)C3 (stereo partly drawn) | inactive | inactive |  |
| CC(CCc1ccc(O)cc1)O[C@@H]1O[C@H](CO[C@@H]2OC(CO)[C@H](O)[C@H]2O)[C@@H](O)[C@H](O)[C@H]1O (stereo partly drawn) | inactive | inactive |  |
